ALDH1A1 block: blocks purified human ALDH1A1 activity; P00352; Purified ALDH1A1, NADH fluorescence, propionaldehyde substrate; Potency, µM (top dose mostly 75.3 µM), for inactives: at the highest dose activity, negative = inhibition, usual class: inhibitors; actives 7.3% (n = 220,000); AID 1030; active means well fitted inhibition curve with a large enough effect, not every such curve was filed as active; inconclusive means small, poorly fitted or top-dose-only effect, or another doubt; inactive means no such curve, though single readings can be large or run the other way;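 further: potency means the concentration at half of the fitted maximal effect; plate controls were no enzyme wells and a reference inhibitor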
Target sequence (P00352 whole entry, looked up): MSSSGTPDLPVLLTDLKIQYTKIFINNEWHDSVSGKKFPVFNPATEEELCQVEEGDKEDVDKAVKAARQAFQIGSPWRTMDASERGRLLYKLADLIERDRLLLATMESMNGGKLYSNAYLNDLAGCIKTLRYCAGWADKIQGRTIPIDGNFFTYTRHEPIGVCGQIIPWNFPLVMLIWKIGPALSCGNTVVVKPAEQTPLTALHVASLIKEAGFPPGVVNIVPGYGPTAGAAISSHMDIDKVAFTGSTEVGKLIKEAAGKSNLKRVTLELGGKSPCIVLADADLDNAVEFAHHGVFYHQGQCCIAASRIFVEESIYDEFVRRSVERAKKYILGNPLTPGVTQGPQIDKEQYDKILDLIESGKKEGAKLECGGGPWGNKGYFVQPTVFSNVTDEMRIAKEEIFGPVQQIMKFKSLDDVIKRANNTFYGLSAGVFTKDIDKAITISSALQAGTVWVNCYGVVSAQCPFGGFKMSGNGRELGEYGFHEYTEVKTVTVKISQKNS
HTT cytoprotect: protects HTT-Q103 PC12 cells, measured by ATP. actives 0.14% (n = 230,000). AID 1471. Potency, µM (doses to about 56.4 µM), inactives show cytoprotection (ATP increase), usual class: activators. PC12 HTT-Q103 induced, cytoprotection, ATP luminescence, 40 h; further: potency means the concentration at half of the fitted maximal effect; % of control where 0% means no effect; nearly all actives have a fitted effect of over 45% in size
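Huntington model: PC12 line, ecdysone-inducible HTTQ103 exon1–GFP, tebufenozide 100 nM. Test articles in a dose series. Endpoint luminescence from cellular ATP.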
HPGD inh: inhibitors of human 15-hydroxyprostaglandin dehydrogenase (HPGD); P15428; purified HPGD, NADH fluorescence kinetic, PGE2 substrate; Potency, µM, for the others: at the top dose activity change, negative = inhibition, most hits filed as inhibitors; actives 4.3% (n = 150,000); AID 894; active means well fitted inhibition curve with a large enough effect, not every such curve was filed as active; inconclusive means small, poorly fitted or top-dose-only effect, or another doubt; inactive means no such curve, though single readings can be large or run the other way; further: potency means the concentration at half of the fitted maximal effect; on the % scale 0 is the no-effect control and ±100 the full control effect
Target sequence (P15428 whole entry, looked up): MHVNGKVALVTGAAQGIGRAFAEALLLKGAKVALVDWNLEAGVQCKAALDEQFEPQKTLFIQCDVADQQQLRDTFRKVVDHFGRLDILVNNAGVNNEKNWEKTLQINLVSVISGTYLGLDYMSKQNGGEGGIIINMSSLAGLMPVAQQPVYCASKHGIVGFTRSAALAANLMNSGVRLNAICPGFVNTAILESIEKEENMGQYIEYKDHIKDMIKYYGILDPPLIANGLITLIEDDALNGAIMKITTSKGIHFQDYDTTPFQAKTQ
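20 nM HPGD preincubated 15 min at room temperature with compound in 50 mM Tris-HCl pH 8, 0.01% Tween 20. Started with 1 mM NAD+ and 30 uM prostaglandin E2; NADH fluorescence (360/450 nm) read 5 times over 30-s intervals, last minus first.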
HttQ103 aggreg: reduces HttQ103-GFP aggregates in PC12 cells; PC12 HttQ103-GFP aggregates, Acumen cytometry, 40 h; Potency, µM (series often up to 46.1 µM), inactives show at the top dose activity change, negative = inhibition, hits mostly inhibitors; actives 1.1% (n = 220,000); AID 1688; further: potency means the concentration at half of the fitted maximal effect; on the % scale 0 is the no-effect control and ±100 the full control effect; nearly all actives have a fitted effect of over 60% in size
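Huntingtin Q103 exon 1–GFP aggregates in induced PC12 cells (100 nM tebufenozide) were quantified by cytometry from lysates, with compounds dosed in titration.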
IMPase Li cell: IMPase inhibition in cells with lithium potentiation | CHO-M1 cells, IP1 TR-FRET (IP-One), carbachol + lithium | Potency, µM (titrated, usually from 59.4 µM), for inactives: top-dose activity, negative = IMPase inhibition, hits mostly inhibitors | actives 0.35% (n = 210,000);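 further: IP1 builds up when IMPase is blocked and the TR-FRET signal falls; potency means the concentration at half of the fitted maximal effect; plate controls were basal vehicle for no effect and high inhibitor control for full effect; nearly all actives have a fitted effect of over 50% in size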
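CHO cells stably expressing M1 receptor (2000/well) were cultured 16–30 h, then exposed to compounds with a small lithium addition for 30 min at 37C. IP1 was measured by TR-FRET competition; AC50 from Hill fits.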
IMPase inh: IMPase inhibition in cells | AID 901 | 120,000 tested, under 10 active | CHO-M1 cells, IP1 accumulation, HTRF TR-FRET ratio | inhibition (IP1 accumulation), % at 46.1 µM; active means well fitted curve in the direction sought with a large enough effect in the signal ratio, not every such curve was filed as active; inconclusive means small, poorly fitted or top-dose-only effect, or a change in a side signal; inactive means no such curve, though single readings can be large or run the other way; the % refers to the signal ratio;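 further: cells stimulated with carbachol in lithium chloride buffer; plate controls were DMSO basal wells for no effect and reference inhibitor wells for full effect; higher means more IMPase inhibition seen as more IP1 and lower FRET ratio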
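The IP-One HTRF competitive assay in carbachol-stimulated CHO-M1 cells quantifies cellular IP1. Compounds spanned up to 46 uM final, and activity is expressed as AC50 from concentration-response fits of the ratio and donor data.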
* hit, by the source's call; ? = inconclusive; nt = no result given; ! = repeats disagree; [ ] = another dose, or the depositor's remark. This is a sample that favours compounds with a hit; in the whole collection about 9.4% have one here. Unless noted, the call rests on the fitted dose curve; in most records, active means well fitted curve in the direction sought with a large enough effect; inconclusive means small, poorly fitted or top-dose-only effect, or another doubt; inactive means no such curve, though single readings can be large; an effect the other way counts as inactive or inconclusive.

SMILES | ALDH1A1 block | HTT cytoprotect | HPGD inh | HttQ103 aggreg | IMPase Li cell | IMPase inh
COc1ccc2c(c1)C(=O)[C@H](OC(=O)NCc1ccco1)[C@@H](c1ccc(OC)c(Br)c1)O2 | ? | 21% | -3% | nt | 3% | nt
COc1cc(C2NC(=O)c3ccccc3O2)cc(OC)c1OC (stereo not drawn) | ? | -7% | ? | 19% | 8%[38.3 µM] | 3
O=[N+]([O-])c1ccc(N2CCN(C(=S)Nc3cccc(F)c3)CC2)cc1 | 14µM* | -78% | nt | ? | 21% | nt
CCN(Cc1ccccc1)Cc1c(O)ccc2c(=O)c(-c3ccccc3Cl)coc12 | nt | nt | nt | nt | nt | -1
Cc1cc(O)c2c(c1O)C(=O)C(O)=C(O)C2=O | ? | -31% | ? | nt | 33% | nt
NC(=O)N/N=C\c1cc(Br)ccc1O | -3% | 11%[10 µM] | -21% | 1% | -9% | nt
Cc1nc(N2CCOCC2)c2nc(-c3ccccc3)n(CCCN(C)C)c2n1 | ? | -47% | ? | nt | -2% | nt
COCC(=O)N1CCC2(CC1)CN(c1ccncc1)C2 | 1% | 4% | -5% | nt | 17% | nt
C=CCNC(=O)/C(C#N)=C/c1ccc(OS(=O)(=O)c2ccc(C)cc2)c(OC)c1 | 25µM* | nt | 28µM* | 21% | 14% | nt
Oc1c(N=NC(=S)Nc2ccccc2F)c2ccccc2n1Cc1ccccc1 | 20µM* | -14% | nt | ? | 0% | nt
CNC(=O)c1ccsc1NC(=O)c1ccc(S(=O)(=O)N2CCCc3ccccc32)cc1 | ? | nt | ? | 2% | 9% | nt
COc1ccc(S(=O)(=O)N2CCC(C(=O)N3CCCC3)CC2)cc1 | -13% | 11% | -11% | -4% | -2%[38.3 µM] | 15
CCC1CCCCN1C(=O)CSc1nnc(-c2c[nH]c3ccccc23)o1 (stereo not drawn) | 13µM* | -11%[10 µM] | -20% | -15% | -6%[38.3 µM] | 8
Cc1ccccc1-c1cncnc1N1CCNCC1 | -9% | 7% | -2% | nt | 7% | nt
CC(/C=C/c1ccc(C)o1)=C\C(=O)O | 20µM* | -29% | -22% | ? | -1%[38.3 µM] | -1
Brc1ccccc1OCCCCCN1CCOCC1 | 11µM* | -31% | nt | -7% | 14% | nt
COCCCNC(=O)c1cc(C(=O)c2ccccc2Br)c[nH]1 | ? | 13%[10 µM] | nt | -10% | 3% | nt
S=C(NCCc1ccccc1)NCCc1ccccc1 | -7% | 30%[0.074 µM] | -2% | -1% | 0% | nt
CCOC(=O)N1CCN(C(=O)c2ccc(CNS(=O)(=O)c3ccc(C)cc3)cc2)CC1 | 0% | -22% | -5% | -13% | -35%[38.3 µM] | 5
COCCn1c(SCC(=O)Nc2cc(C)cc(C)c2)nnc1C(C)C | ? | 7% | -15% | 24% | -12%[38.3 µM] | -2
CCCCOc1ccc(C2c3c(oc4ccccc4c3=O)C(=O)N2c2nc(C)c(C(=O)OCC)s2)cc1OC (stereo not drawn) | nt | nt | nt | nt | nt | -3
Cc1ccc(CN=C2NC(=O)C(CC(=O)NCCc3ccccc3)S2)cc1 (stereo not drawn) | ? | 11%[10 µM] | nt | 15% | 6% | nt
O=C(Cn1nc(-c2ccccc2F)ccc1=O)Nc1ccc(S(=O)(=O)N2CCCCCC2)cc1 | ? | 3%[10 µM] | 32µM* | 0% | -5% | -11
O=C1C2CC=C(Cl)CC2C(=O)N1CC1Cc2ccccc2CO1 (stereo not drawn) | 22µM* | -35% | 22µM* | 11% | 10%[38.3 µM] | -9
CCC1CSC(Nc2ccc(C(=O)/C=C/c3ccc(OC)c(OC)c3)cc2)=N1 (stereo not drawn) | ? | 27%[10 µM] | 18µM* | ? | 14% | nt
SMILES | ALDH1A1 block | HTT cytoprotect | HPGD inh | HttQ103 aggreg | IMPase Li cell | IMPase inh
COc1ccc(Oc2ccc(N/C=C/C(=O)C(C)(C)C)cc2)cc1 | ? | nt | nt | -13% | 9% | nt
CN(C(=O)CSc1nc2ccccc2n1CCc1ccccc1)C1CCS(=O)(=O)C1 (stereo not drawn) | 22µM* | -6% | -14% | -1% | 16%[38.3 µM] | 7
COCCN=C1OC(=O)N2C(=O)C3=C4C(C[C@H]5C(=O)N(CC(=O)OC)C(=O)[C@H]5[C@H]4[C@@]12Cc1ccccc1)[C@H]1C(=O)N(CC(=O)OC)C(=O)[C@H]1[C@H]3C (stereo partly drawn) | -6% | 8% | -8% | nt | -5% | nt
S=C(Nc1ccccc1)Nc1ccc(Cl)cc1Cl | 7.9µM* | 20%[10 µM] | -27% | ? | 27% | -7
COCC(=O)N1CCC[C@@]2(CCN(C(c3ccccc3)c3ccccc3)C2)C1 | 5% | ? | -3% | nt | 9% | nt
Cc1ccc[n+](CC(=O)Nc2ccc([N+](=O)[O-])cc2Cl)c1 | 16µM* | 4%[10 µM] | -17% | 1% | 17% | 6
CCCn1c(-c2ccc(F)cc2)nc2c(NC(C)CCCN(CC)CC)nc(C)nc21 (stereo not drawn) | ? | -33% | ? | nt | 6% | nt
Fc1ccccc1C1c2cccn2CCN1C(=S)Nc1ccc(Br)cc1 (stereo not drawn) | 14µM* | -74% | nt | ? | 17% | nt
Cc1cc(N=Cc2c(CO)cnc(C)c2O)c(N=Cc2c(CO)cnc(C)c2O)cc1C.[Zn] | -14%[13.5 µM] | 3%[10 µM] | -10% | nt | 6% | nt
Cc1ccc(NC(=S)NCCC(c2ccccc2)c2ccccc2)c(C)c1 | ? | 15%[10 µM] | -24% | 13µM* | 14% | -3
O=C(CCCCCN1C(=O)c2ccccc2C1=O)Nc1nccs1 | -1% | 9% | 7.1µM* | -16% | 1%[38.3 µM] | -5
C/C(=N\NC(=O)COc1ccccc1-c1ccccc1)c1cccnc1 | 14µM* | 3%[10 µM] | nt | -9% | 27% | nt
CC(C)(C)c1ccc(C(=O)CSc2nc3ccccc3c(=O)[nH]2)cc1 | ? | -20% | -15% | ? | -90%[38.3 µM] | 10
Cc1ccc(C(=O)C(NC(=O)c2ccco2)N2CCOCC2)cc1 (stereo not drawn) | 28µM* | -30% | -17% | 3% | 2%[38.3 µM] | 14
Cc1cccn2c(=O)c(/C=C(\C#N)C(=O)NC3CCS(=O)(=O)C3)c(N3CCC(C(N)=O)CC3)nc12 (stereo not drawn) | 5% | 2%[10 µM] | ? | -4% | -5% | -16
O=C(CCCCn1c(=O)c2ccccc2n(Cc2ccccc2)c1=O)NC1CCN(Cc2ccccc2)CC1 | 1% | -56% | nt | -7% | 18% | nt
Oc1c(Cl)cc(Cl)cc1/C=N/c1nc(-c2ccc(Cl)cc2)cs1 | 10% | -6%[10 µM] | nt | 19%[9.22 µM] | nt | nt
C/C(=N/Nc1ccc2ccccc2n1)c1ccccc1O | -3%[13.5 µM] | -72%[10 µM] | -9% | nt | -3% | nt
CC(C)CCNC(=S)Nc1ccccn1 | 6.3µM* | ? | -7% | 0% | 9% | nt
C=CCCCCCCC=C | -11% | -59% | -1% | nt | -12% | nt
Cc1cc(C(=O)CN2C(=O)NC3(CCCc4sccc43)C2=O)c(C)n1-c1ccccc1 (stereo not drawn) | 28µM* | nt | -12% | 22µM* | 4% | nt
Cc1cccc(-n2nnnc2SCC(=O)Nc2cccc(S(N)(=O)=O)c2)c1 | 7.9µM* | 11%[10 µM] | nt | 9%[9.22 µM] | nt | nt
CN1/C(=C\P(=O)(N(C)C)N(C)C)C(C)(C)c2ccccc21 | -4% | -3%[10 µM] | -13% | 11µM* | 20%[38.3 µM] | 6
Cc1noc(C)c1-c1ccc2ncnc(NCc3cccs3)c2c1 | ? | -75% | nt | nt | 6% | nt
O=C(Nc1cccc(S(=O)(=O)N2CCOCC2)c1)C(c1ccccc1)N1CCCCC1 (stereo not drawn) | 7.1µM* | -34% | nt | -13% | 12% | nt
COc1cc(OC)cc(C(=O)NNC(=O)c2ccccn2)c1 | -4% | -1%[10 µM] | -8% | 11µM* | 2% | -12

Source: PubChem (National Center for Advancing Translational Sciences (NCATS))
